Screens (PubChem)
Most compounds without a hit are left out; they make up all but 2.4% or so of the library.
Cruzain noTriton: qHTS Assay for Promiscuous and Specific Inhibitors of Cruzain (without detergent). purified cruzain, Z-FR-AMC fluorescence, no detergent. actives 2.3% (n = 200,000). Cruzipain (Trypanosoma cruzi), P25779. Potency, µM, usual class: inhibitors; further: nearly all actives have a fitted effect of over 40% in size
Target sequence (P25779 123-467 limits assumed): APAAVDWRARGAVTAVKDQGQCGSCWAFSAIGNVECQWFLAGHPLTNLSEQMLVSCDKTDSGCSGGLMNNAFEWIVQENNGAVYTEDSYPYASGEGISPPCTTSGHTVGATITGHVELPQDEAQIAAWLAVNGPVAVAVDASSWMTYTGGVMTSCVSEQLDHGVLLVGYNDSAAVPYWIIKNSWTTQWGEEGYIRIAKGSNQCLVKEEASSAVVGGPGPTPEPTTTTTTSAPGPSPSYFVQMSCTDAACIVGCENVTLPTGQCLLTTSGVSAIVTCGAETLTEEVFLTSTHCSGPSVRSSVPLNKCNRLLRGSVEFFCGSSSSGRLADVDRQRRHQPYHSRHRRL
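Detergent-free condition (0.00005% Triton X-100) in acetate buffer pH 5.5 with DTT. 1.5 nM enzyme and compound were pre-mixed 15 min, then 2 uM Z-FR-AMC substrate added; reaction progress from fluorescence change between first and third reads (60 s).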
Cruzain Triton: qHTS Assay for Promiscuous and Specific Inhibitors of Cruzain (with detergent) | Cruzipain (Trypanosoma cruzi), P25779 | purified cruzain, Z-FR-AMC fluorescence, 0.01% Triton | Potency, µM, most hits filed as inhibitors | actives 0.43% (n = 200,000); further: nearly all actives have a fitted effect of over 40% in size
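Cysteine protease activity tested under reducing, mildly acidic conditions (100 mM sodium acetate pH 5.5, 5 mM DTT) plus 0.01% Triton X-100. Cruzain 1.5 nM; substrate Z-FR-AMC 2 uM; 15 min compound preincubation at room temperature.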
Of the large screens only hits and unclear results are named; the others gave an inactive call. The call rests on the fitted dose curve; in most records, active means well fitted curve in the direction sought with a large enough effect; inconclusive means small, poorly fitted or top-dose-only effect, or another doubt; inactive means no such curve, though single readings can be large; an effect the other way counts as inactive or inconclusive.

Cc1ccc2c(c1)c1c(c(=O)n(-c3ccccc3)c(=O)n1Cc1ccccc1C)n2C	none
COc1cccc(CN2CCc3nc(Nc4ccc5c(c4)OCCO5)ncc3C2)c1OC	none
Clc1nc(Cl)nc(N(c2ccccc2)c2ccccc2)n1	none
O=[N+]([O-])c1cccc(C2=N[C@@H](Cc3ccccc3)CO2)c1	none
Cc1ccc(N=c2c([N+](=O)[O-])nn(-c3ccccc3)n2O)c(C)c1	Cruzain noTriton inconclusive
COc1ccc2o/c(=N/NC(=S)Nc3ccccc3)c(C(N)=O)cc2c1	Cruzain noTriton 6.31µM
COc1ccc(NC(=O)C(c2ccccc2)N(C)C(=O)/C=C\c2ccc3c(c2)OCO3)cc1 (stereo not given)	none
COc1ccccc1C(=O)NCC(c1ccc(N(C)C)cc1)N1CCc2ccccc21 (stereo not given)	Cruzain noTriton inconclusive
CCCN1CCN(c2ncnc3sc(C(=O)Nc4c(C)cc(C)cc4C)c(C)c23)CC1	none
COc1ccccc1CNc1nc2ccc(C)cc2n2nnnc12	none
CCOc1ccc(S(=O)(=O)c2c(C(=O)c3ccc(C)c(C)c3)cnc3ccccc23)cc1	Cruzain noTriton 20µM
CC(=O)C=NCC(=O)O	none
CCc1nc2sc3ccccc3c(=O)c2c(=O)n1Cc1ccco1	none
COc1ccc(S(=O)(=O)N(CC(=O)NCCSc2ccccc2)c2ccc(C)cc2)cc1	none
COc1ccc(-c2csc(NC(=O)c3ccccc3NS(=O)(=O)c3ccc(C)cc3)n2)cc1	Cruzain noTriton inconclusive
COCCCNC(=O)c1cnn(-c2ccccc2Cl)c1C1CCN(C(=O)OC(C)(C)C)CC1	Cruzain noTriton inconclusive
Cc1ccc(S(=O)(=O)CCc2nnc(NC(=O)c3cccs3)s2)cc1	Cruzain noTriton inconclusive
O=C(c1ccc(N2C(=O)C3CC=C(Cl)CC3C2=O)cc1)N1CCCCC1 (stereo not given)	none
O=S(=O)(NCCO)c1cc[c]([Sb])cc1	none
CC(=O)N1CCCc2cc(S(=O)(=O)N(C)CC(=O)Nc3ccc(F)c(Cl)c3)ccc21	none
CCOC(=O)c1c(/N=C/c2c(O)n(-c3ccc(F)cc3)c(=S)[nH]c2=O)sc2c1CCCC2	none
CCOC(=O)C(Sc1ncnc2c1sc1nc(N3CCOCC3)c3c(c12)CCCC3)c1ccccc1 (stereo not given)	Cruzain noTriton 3.16µM
Cc1cc2oc(=O)cc(CN3CCc4ccccc43)c2cc1Cl	Cruzain noTriton inconclusive
CC(C)CO[C@H](c1ccc2c(c1)OCO2)[C@H](C)Br	none
Fc1cccc(/C=N/NC(=S)Nc2ccccc2Cl)c1	Cruzain noTriton inconclusive
Cc1ccc(S(=O)(=O)N[C@H](CO)C(=O)O)cc1	none
Cc1noc2ncc(C(=O)c3cc(F)ccc3O)cc12	none
O=S(=O)(c1ccccc1)c1nc(-c2ccccc2F)oc1N1CCOCC1	none
Cc1ccc2nc(/N=C(\N)NC(=O)N3c4ccccc4Sc4ccccc43)nc(C)c2c1	Cruzain noTriton inconclusive
O=C(COC(=O)CCC1CCCC1)Nc1nc2c(F)c(F)c(F)cc2s1	Cruzain noTriton 10µM
O=C(O)C[C@H]1OCC=C2CN3CC[C@@]45C6=CC(=O)C(=O)C([N+](=O)[O-])=C6N[C@H]4[C@H]1[C@H]2C[C@@H]35	none
Cc1cc(F)ccc1NC(=O)CCS(=O)(=O)c1cc2c(cc1C)NC(=O)CO2	none
CC(=O)c1cccc(NC(=O)CCCN2C(=O)COc3ccc(C)cc32)c1	Cruzain noTriton inconclusive, Cruzain Triton 18µM
COc1cc(NC(=O)COC(=O)C2CC2)c(C)cc1[N+](=O)[O-]	none
COc1ccc(/C=N/NC(=O)c2ccc(Cn3cc([N+](=O)[O-])cn3)o2)cc1O	none
CCC(=O)Nc1ccc(NC(=O)CSc2nc3cc4c(cc3cc2C)CCC4)cc1	Cruzain noTriton 25.1µM
C(=C\c1nc2ccccc2[nH]1)/c1ccccc1	Cruzain noTriton 20µM
Cc1ccc(S(=O)(=O)N2CCN(CC(=O)NC3CCCc4ccccc43)CC2)cc1C (stereo not given)	Cruzain noTriton inconclusive
COc1cccc(CNc2nccn(-c3cc(C)cc(C)c3)c2=O)c1	none
Cc1ccc(OCCSc2nc3ccccc3n2CC(=O)NC(C)C)cc1	none
CN(C)S(=O)(=O)c1cc(NC(=O)CSc2nn(-c3ccc(Cl)cc3)c(=S)s2)ccc1Cl	Cruzain noTriton 25µM
Cc1oc2ncn(CC(C)C)c(=O)c2c1C(=O)N1CCN(c2cccc(C(F)(F)F)c2)CC1	none
C=CCn1c(SCC(=O)Nc2ccccc2OC)nnc1-c1ccco1	none
Cc1ccc(Cl)cc1-n1c(=O)c2sc3ccccc3c2n(Cc2ccccc2)c1=O	none
CCC1CN(C(=O)Nc2ccccc2C(F)(F)F)c2ccccc2O1 (stereo not given)	none
COc1ccccc1N(C(=O)c1cncc(Br)c1)c1nc(-c2ccc(C)cc2)cs1	Cruzain noTriton 13µM
CCCCCC(=O)Nc1nc(C)c(-c2csc(Nc3ccc(Cl)cc3)n2)s1	Cruzain noTriton 13µM
Cc1cccc(N=C2NC(=O)/C(=C\c3cccs3)S2)c1	Cruzain noTriton 31.6µM
NC1(C(=O)NC2(C(=O)O)CCCC2)CCCC1	none
O=C(CSc1oc(-c2ccc(F)cc2)nc1S(=O)(=O)c1ccc(Cl)cc1)c1ccccc1	Cruzain noTriton 32µM
COc1cccc(Nc2ncc3nc(-c4cccs4)c(=O)n(-c4ccccc4)c3n2)c1	Cruzain noTriton 6.31µM
COc1ccc(CNc2ccccc2)cc1Br	none
COc1cc(S(=O)(=O)N2CCC(c3nc4ccccc4s3)CC2)ccc1S(=O)(=O)N1CC(C)CC(C)C1 (stereo not given)	Cruzain noTriton 4µM
CCOP(=O)(OCC)C(C#N)=C1SCN(c2ccc(Cl)cc2)CS1	Cruzain noTriton 13µM
COc1ccc(CNS(=O)(=O)c2cc3c(cc2Cl)N(C(C)=O)CCO3)cc1	none
Cc1nc(NC(=O)c2ccccc2)sc1-c1csc(Nc2cccc(Cl)c2)n1	Cruzain noTriton 10µM
CCc1ccccc1NC(=O)C1CCCN(c2cnccn2)C1 (stereo not given)	none
O=C(COC(=O)c1cccc(S(=O)(=O)N2CCc3ccccc32)c1)Nc1ncc(Cl)cc1Cl	Cruzain noTriton inconclusive
O=S(=O)(NCc1nc2cccnc2n1Cc1ccc(F)cc1)c1ccc(Cl)s1	none
COc1cccc(Nc2ncc3ncc(=O)n(Cc4cccs4)c3n2)c1	none
CCCCNC(=O)c1ccc2c(c1)NC(=O)C(CS(=O)(=O)Cc1cccc(C)c1)N2 (stereo not given)	none
CC(C)c1ccc(NC(=O)Cn2c(=O)n(Cc3nc(-c4ccccc4)no3)c(=O)c3cc4c(cc32)OCO4)cc1	Cruzain noTriton 13µM
CC(C)(O)C(=O)O	none
CN1CCN(C(=O)c2ccc3c(c2)N(Cc2ccc(C(F)(F)F)cc2)C(=O)c2ccccc2S3)CC1	Cruzain noTriton inconclusive
O=C(/C=C/NNC(=O)c1cccc(Br)c1)c1cccc(Br)c1	Cruzain noTriton 7.9µM
